Bioassay records: PubChem, National Center for Advancing Translational Sciences (NCATS)
Sampled rows, rich in hits. Any-hit rate of the full collection: about 5.9%.
KB-V1 cytotox: KB-V1 MDR subline cytotoxicity | KB-V1 MDR cells viability, CellTiter-Glo, 72 h | Potency, µM (top dose mostly 46.1 µM), usual class: cytotoxic | 400,000 compounds, 3.4% hits | AID 1347076; also: % is scaled to controls: 0 for no effect and ±100 for the full control effect; nearly all actives have a fitted effect of over 60% in size
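Compound-treated KB-V1 multidrug-resistant cells, 72 h, 37 degrees C; viability by CellTiter-Glo. Fitted qHTS curves give the values.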
TGFb SMAD3 inh: blocks TGF-b signaling; HepG2 CAGA-GFP TGF-b/SMAD3 reporter, GFP fluorescence, 18 h; TGF-beta stimulated, 500 pg/mL final; Potency, µM (doses to about 46.1 µM), for inactives: at the top dose activity, negative = inhibition, actives largely listed as inhibitors; 410,000 compounds, 1.2% hits; AID 588855; also: % is scaled to controls: 0 for no effect and ±100 for the full control effect; nearly all actives have a fitted effect of over 65% in size
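HEPG2 CAGA-GFP cells (1000/well, DMEM with 1% FBS) were pre-incubated 2 h at 37 degrees C, given compound by pin tool, then stimulated with TGF-beta at 500 pg/mL final for 18 h before per-cell GFP fluorescence imaging.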
KB-3-1 tox: KB-3-1 parental cell cytotoxicity | 400,000 compounds, 1.4% hits | Potency, µM (titrated, usually from 46.1 µM), hits mostly cytotoxic | KB-3-1 viability, CellTiter-Glo ATP luminescence, 72 h | AID 1347075; also: % is scaled to controls: 0 for no effect and ±100 for the full control effect; nearly all actives have a fitted effect of over 60% in size
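Viability of parental KB-3-1 cells, measured by CellTiter-Glo luminescence, followed a 72 h incubation at 37 °C with pinned compounds in phenol-red-free DMEM containing 10% FBS.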
HepG2 viability: counter-screen for TGF-b inhibitors: cytotoxicity in HepG2 cells | Potency, µM (top dose mostly 46.1 µM), for inactives: at the top dose activity change, negative = cytotoxicity, hits mostly cytotoxic | HepG2 CAGA-GFP viability, ATP luminescence, 18 h | 410,000 compounds, 0.76% hits | AID 588856
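HepG2 CAGA-GFP cells (1000/well, DMEM with 1% FBS) received compound, then TGF-beta at 500 pg/mL final, and were incubated 18 hours at 37 degrees C. Viability was read by CellTiter-Glo luminescence. Media-only wells were set as complete cell-killing and DMSO as no toxicity.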
ATXN viability: reduces viability in counter-screen for ATXN expression inhibitors; Potency, µM (titrated, usually from 56.7 µM), most hits filed as cytotoxic; 400,000 compounds, 0.49% hits; S2 cells (HEK-293 line with an ATXN2-luciferase reporter) viability, CellTiter-Fluor protease fluorescence, 24 h; AID 651635; also: nearly all actives have a fitted effect of over 40% in size
ATXN2 expr inh: reduces ATXN2 reporter expression in HEK-293 cells. HEK-293 ATXN2-luciferase reporter, luminescence, 24 h. Potency, µM (doses to about 57 µM), without a hit: at the highest dose activity change, negative = inhibition, hits mostly inhibitors. 360,000 compounds, 0.72% hits. AID 1745845; also: % is scaled to controls: 0 for no effect and ±100 for the full control effect; nearly all actives have a fitted effect of over 55% in size
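ATXN2-luciferase reporter cells (luciferase flanked by upstream and downstream ATXN2 gene portions) were treated 24 h at 37 °C with compounds at up to 57 uM. SteadyGlo luminescence gave expression; GF-AFC fluorescence gave viability.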
* = called active by the depositor; i = inactive; ? = inconclusive; / = no result given; ! = not confirmed by another sample; [ ] = another dose, or the depositor's remark. Calls follow the shape of the dose curve; as a rule, active = well fitted curve in the direction sought with a large enough effect; inconclusive = small, poorly fitted or top-dose-only effect, or another doubt; inactive = no such curve, though single readings can be large; an effect the other way counts as inactive or inconclusive. Potency is read from the fitted curve at half-maximal effect.

SMILES	KB-V1 cytotox	TGFb SMAD3 inh	KB-3-1 tox	HepG2 viability	ATXN viability	ATXN2 expr inh
CC(C)c1ccc(S(=O)(=O)Nc2cc3c(cc2NCc2ccccc2)n(C)c(=O)n3C)cc1	?	?	23.1µM*	-30.5%	i	46.1%
CC(C)=CCSc1nnc(CCNC(=O)OC(C)(C)C)o1	20.6µM*	12.6%	i	-12.3%	i	4.6%
Cc1ccc(CCNC(=O)c2ccc(CS(=O)(=O)Cc3ccccc3F)o2)cc1	5.8µM*!	-36.4%	i	-16.0%	?	-12.5%
CCC(O)c1cc2c(cc1NC(=O)c1cccc(Br)c1)OCCO2 (stereo not drawn)	?	-7.4%	i	0.3%	i	-23.5%
Cc1ccc(CNc2nc3ccc(C)cc3n3nnnc23)cc1	?	-1.0%	i	3.8%	i	6.1%
CC(=O)N(CC(=O)N(C)C)c1ccccc1	/	/	/	/	i	-1.0%
CC(=O)N(C)c1cc([N+](=O)[O-])ccc1OCc1ccccc1	20.6µM*	-5.9%	i	-15.9%	i	9.2%
COc1cc(OC)c(NC(=O)N2CCc3c(sc4c3CCCC4)C2c2ccccc2)cc1Cl (stereo not drawn)	i	-0.1%	i	-5.5%	i	-1.7%
CN(CCNC(=O)c1c[nH]c2c1ccc1ccccc12)CCNC(=O)c1c[nH]c2c1ccc1ccccc12	?	12.6µM*	?	-102.8%	35.5µM*	?
COc1ccccc1C(=O)Nc1c(C(=O)Nc2cc(Cl)ccc2C)sc2nc(C)cc(C)c12	i	-17.8%	i	-10.6%	i	2.0%
Cc1c(Cl)c([N+](=O)[O-])nn1CCCC(=O)Nc1cccnc1	?	-27.5%	i	-0.9%	i	/
CN(CCOc1ccc(Cl)cc1)Cc1cccc(S(=O)(=O)N(C)C)c1	7.31µM*	-24.7%	20.6µM*	-36.5%	i	-36.6%
CCCCNC(=S)N(C)/N=C/c1c(C)[nH]c2ccccc12	?	?	i	-33.2%	i	-6.7%
COc1ccc(NC(=O)C2(C)Cc3c(-c4cccc(C(N)=O)c4)ccnc3O2)cc1 (stereo not drawn)	?	8.7%	7.31µM*	-2.3%	?	8.1%
c1ccc(CCn2nnnc2C(c2cccnc2)N2CCN(c3ccccc3)CC2)cc1 (stereo not drawn)	10.3µM*	-9.5%	i	-3.1%	i	0.0%
CC(=O)OCC(=O)[C@@]12N=C(C)O[C@H]1C[C@H]1[C@@H]3CCC4=CC(=O)C=C[C@]4(C)[C@@H]3[C@@H](O)C[C@@]12C	/	/	/	/	/	-4.5%
COc1ccccc1N1CCN(C(=O)/C=C/c2ccc(C)cc2)CC1	16.4µM*	25.7%	i	21.3%	i	5.7%
COc1ccc(OC)c(-c2oc3ccccc3c(=O)c2O)c1	i	?	i	-6.1%	i	2.5%
CCn1c(-c2ccccc2F)nc2cc(C(=O)NCc3ccc(C)o3)cc(NC(C)=O)c21	/	/	/	/	i	/
COc1ccc(-c2csc(NC(=O)c3c(OC)cccc3OC)n2)cc1	i	4.8%	i	14.1µM*	i	-23.7%
O=[N+]([O-])c1ccc(CSc2nnc(Cc3ccccc3)n2-c2ccc(F)cc2)cc1	?	-7.9%	i	-4.6%	?	-22.2%
Cc1ccccc1C(=O)N1CCc2c(cnc(C)c2CNC(=O)CN2CCCCC2)C1	/	/	/	/	i	/
Cc1ccc(S(=O)(=O)Nc2ccccc2NS(=O)(=O)c2ccc(C)cc2)cc1	20.6µM*	?	?	-36.0%	i	-7.8%
COc1cc2c3nnc(-c4ccccc4)c-3cn(Cc3ccccc3F)c2cc1OC	i	44.1%	?	-62.5%	/	-19.0%[11.3 µM]
Cn1ccc2c(OCC(=O)Nc3cc(C(F)(F)F)ccc3Cl)cccc2c1=O	i	-12.7%	i	1.1%	i	0.4%
SMILES	KB-V1 cytotox	TGFb SMAD3 inh	KB-3-1 tox	HepG2 viability	ATXN viability	ATXN2 expr inh
COc1ccccc1-c1nnc(SC2CCc3ccccc3NC2=O)s1 (stereo not drawn)	5.8µM*	12.6µM*	i	1.4%	i	11.4%
CCc1c(-c2cccc(Cl)c2)ncn1Cc1cccc(-c2ccccc2)c1	16.4µM*	/	?	/	/	/
COc1ccc(-c2nnc(SC(C)C(=O)Nc3nccs3)n2Cc2ccccc2)cc1OC (stereo not drawn)	i	-41.1%	i	-8.8%	/	/
Cc1ncc2c(c1CNC(=O)CN1CCCCC1)CCN(C(=O)c1ccc(F)cc1Cl)C2	/	/	/	/	i	/
CSc1nnc(-c2sccc2OCc2ccccc2)n1C	i	-12.9%	i	-5.2%	i	2.6%
CCOc1ccccc1NC(=O)c1c(NCc2cccs2)sc2c1CCCCC2	i	17.8µM*	i	-48.1%	?	?
COc1ccc(OC(=O)CSc2nnc(-c3ccc(F)cc3)o2)cc1	i	-14.5%	i	-4.9%	/	/
COc1ccccc1OCc1ccc(C(=O)N2CCN(C(=O)c3ccco3)CC2)cc1	5.17µM*	-12.0%	i	-2.6%	i	2.4%
CCOc1cccc(NC(=O)CSc2ncc(-c3ccccc3)[nH]2)c1	i	-12.2%	i	-23.2%	i	7.6%
Cc1ccc2c(c1)nnn2C1CCN(S(=O)(=O)c2ccc3ccccc3c2)CC1	20.6µM*	?	i	-3.4%	i	-11.3%
CN(C)c1ccc(/C=C/c2cc[n+](C)c3ccc4ccccc4c23)cc1	?	2µM*	0.92µM*	-91.9%	/	/
O=C(C[C@H]1CC[C@H](NC(=O)C2CCOCC2)[C@@H](CO)O1)NCc1ccncc1	i	/	i	/	/	/
O=C(/C=C/c1ccc(Br)cc1)c1ccc(NC(=O)c2ccco2)cc1	i	7.5%	i	-24.3%	i	11.0%
Cc1ccc(NC(=O)Cc2ccc(-n3c(C)nc4cccnc43)cc2)c(Cl)c1	5.8µM*	?	18.4µM*	-14.8%	/	/
O=C(NC(CSCc1ccccc1)C(=O)N/N=C/c1ccc(O)cc1O)c1ccc([N+](=O)[O-])cc1 (stereo not drawn)	i	?	?	-61.0%	i	3.16µM*
CCOc1ccccc1C(=O)Nc1ccsc1C(=O)OC	7.31µM*	-37.5%	5.8µM*	-24.8%	?	-20.0%
